# Results reported in publication PMC8384837, “Expanding the binding specificity for RNA recognition by a PUF domain”.
# Columns and labels:
# Assay in all cases: yeast three-hybrid, YBZ-1, SC-Leu-His + 0.5 mM 3-AT, 4 days
# Conditions in all cases: tags: N-Gal4 AD-HA kept; label: inside an RPR1-promoter hybrid RNA with tandem MS2 sites; ssRNA
# PUM1 PUF domain R2-RRQ = PUM1 PUF domain R2-RRQ (Homo sapiens, UniProt Q14671 828-1176, N899R;Y900R)
# Summary of the method: (§1)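 A centromeric plasmid in strain YBZ-1 co-expressed Pumilio-1 PUF domain libraries, randomized at the three base-contacting residues of each repeat, with matching RNA elements; the strain carries a LexA–MS2 coat fusion and a HIS3 reporter. After four days on SC-Leu (input) or SC-Leu-His + 0.5 mM 3-AT (selection), the repeat regions were PCR-amplified and Illumina-sequenced. The interaction score is the log change in variant frequency from input to selection, using log2 and a pseudocount of 1 where absent.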
# PUM1 PUF domain R6-MYR = biological target: T1, PUM1 PUF domain R6-MYR (Homo sapiens, UniProt Q14671 828-1176, N1043M;Q1047R)
# T1 sequence: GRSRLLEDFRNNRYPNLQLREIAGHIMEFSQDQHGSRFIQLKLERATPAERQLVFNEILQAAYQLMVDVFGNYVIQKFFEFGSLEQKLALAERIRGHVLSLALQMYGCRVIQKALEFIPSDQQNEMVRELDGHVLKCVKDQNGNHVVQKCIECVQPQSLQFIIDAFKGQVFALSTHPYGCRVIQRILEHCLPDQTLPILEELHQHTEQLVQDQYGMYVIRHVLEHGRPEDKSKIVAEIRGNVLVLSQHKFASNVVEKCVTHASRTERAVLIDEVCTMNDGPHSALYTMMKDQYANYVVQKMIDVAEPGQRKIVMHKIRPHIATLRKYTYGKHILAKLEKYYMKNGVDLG
# Summary of the method: as §1
# PUM1 PUF domain R5-HLK = PUM1 PUF domain R5-HLK (Homo sapiens, UniProt Q14671 828-1176, C1007H;R1008L;Q1011K)
# Summary of the method: as §1
# PUM1 PUF domain R5-RAA = PUM1 PUF domain R5-RAA (Homo sapiens, UniProt Q14671 828-1176, C1007R;R1008A;Q1011A)
# Summary of the method: as §1
# PUM1 PUF domain R7-RVQ = PUM1 PUF domain R7-RVQ (Homo sapiens, UniProt Q14671 828-1176, S1079R;N1080V;E1083Q)
# Summary of the method: as §1
# PUM1 PUF domain R3-FWA = PUM1 PUF domain R3-FWA (Homo sapiens, UniProt Q14671 828-1176, C935F;R936W;Q939A)
# Summary of the method: as §1
# PUM1 PUF domain R3-KRG = PUM1 PUF domain R3-KRG (Homo sapiens, UniProt Q14671 828-1176, C935K;Q939G)
# Summary of the method: as §1
# PUM1 PUF domain R4-CYG = PUM1 PUF domain R4-CYG (Homo sapiens, UniProt Q14671 828-1176, N971C;H972Y;Q975G)
# Summary of the method: as §1
# PUM1 PUF domain R5-FRY = PUM1 PUF domain R5-FRY (Homo sapiens, UniProt Q14671 828-1176, C1007F;Q1011Y)
# Sequence of PUM1 PUF domain R5-FRY (Q14671 828-1176 C1007F/Q1011Y): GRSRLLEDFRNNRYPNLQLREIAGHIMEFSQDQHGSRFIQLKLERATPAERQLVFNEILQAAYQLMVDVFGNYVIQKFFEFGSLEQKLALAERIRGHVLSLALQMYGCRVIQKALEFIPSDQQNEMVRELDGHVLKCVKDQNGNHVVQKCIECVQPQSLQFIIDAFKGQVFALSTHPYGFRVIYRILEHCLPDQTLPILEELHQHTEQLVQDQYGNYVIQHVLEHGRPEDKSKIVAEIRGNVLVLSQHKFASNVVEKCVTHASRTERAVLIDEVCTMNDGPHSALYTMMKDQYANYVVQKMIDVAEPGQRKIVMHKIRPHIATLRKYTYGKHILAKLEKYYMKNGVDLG
# Summary of the method: as §1
# PUM1 PUF domain R5-FHE = PUM1 PUF domain R5-FHE (Homo sapiens, UniProt Q14671 828-1176, C1007F;R1008H;Q1011E)
# Sequence of PUM1 PUF domain R5-FHE (Q14671 828-1176 C1007F/R1008H/Q1011E): as the sequence (Q14671 828-1176 C1007F/Q1011Y) above, with R181H, Y184E counted along it
# Summary of the method: as §1
sequence,measurement,setting,value
GGCUAGAACUAGUGGAUCCCCCGGCGCCCGGCGGCUCGAGCCCGGGUAAGUGUAAAGAGUCUGCAUGCCGCCGGGCGCCAUGCCUGCAGGUCGACUCUAGAAAACAUG,binding signal,PUM1 PUF domain R2-RRQ,3.28 log2 enrichment (interaction score)
GGCUAGAACUAGUGGAUCCCCCGGCGCCCGGCGGCUCGAGCCCGGGUAAGUGCAAAUAGUCUGCAUGCCGCCGGGCGCCAUGCCUGCAGGUCGACUCUAGAAAACAUG,binding signal,PUM1 PUF domain R6-MYR,2.56 log2 enrichment (interaction score)
GGCUAGAACUAGUGGAUCCCCCGGCGCCCGGCGGCUCGAGCCCGGGUAAGUGUUAAUAGUCUGCAUGCCGCCGGGCGCCAUGCCUGCAGGUCGACUCUAGAAAACAUG,binding signal,PUM1 PUF domain R5-HLK,3.05 log2 enrichment (interaction score)
same,binding signal,PUM1 PUF domain R5-RAA,1.06 log2 enrichment (interaction score)
GGCUAGAACUAGUGGAUCCCCCGGCGCCCGGCGGCUCGAGCCCGGGUAAGUCUAAAUAGUCUGCAUGCCGCCGGGCGCCAUGCCUGCAGGUCGACUCUAGAAAACAUG,binding signal,PUM1 PUF domain R7-RVQ,1.92 log2 enrichment (interaction score)
GGCUAGAACUAGUGGAUCCCCCGGCGCCCGGCGGCUCGAGCCCGGGUAAGUGUAAAUAGUCUGCAUGCCGCCGGGCGCCAUGCCUGCAGGUCGACUCUAGAAAACAUG,binding signal,PUM1 PUF domain R3-FWA,4.55 log2 enrichment (interaction score)
same,binding signal,PUM1 PUF domain R3-KRG,2.15 log2 enrichment (interaction score)
same,binding signal,PUM1 PUF domain R4-CYG,7.43 log2 enrichment (interaction score)
same,binding signal,PUM1 PUF domain R6-MYR,6.42 log2 enrichment (interaction score)
GGCUAGAACUAGUGGAUCCCCCGGCGCCCGGCGGCUCGAGCCCGGGUAAGUUUAAAUAGUCUGCAUGCCGCCGGGCGCCAUGCCUGCAGGUCGACUCUAGAAAACAUG,binding signal,PUM1 PUF domain R7-RVQ,3.81 log2 enrichment (interaction score)
GGCUAGAACUAGUGGAUCCCCCGGCGCCCGGCGGCUCGAGCCCGGGUAAGUGUCAAUAGUCUGCAUGCCGCCGGGCGCCAUGCCUGCAGGUCGACUCUAGAAAACAUG,binding signal,PUM1 PUF domain R5-FRY,2.31 log2 enrichment (interaction score)
same,binding signal,PUM1 PUF domain R5-FHE,4.41 log2 enrichment (interaction score)
same,binding signal,PUM1 PUF domain R5-RAA,2.68 log2 enrichment (interaction score)
GGCUAGAACUAGUGGAUCCCCCGGCGCCCGGCGGCUCGAGCCCGGGUAAGUGUAAUUAGUCUGCAUGCCGCCGGGCGCCAUGCCUGCAGGUCGACUCUAGAAAACAUG,binding signal,PUM1 PUF domain R3-FWA,5.26 log2 enrichment (interaction score)
same,binding signal,PUM1 PUF domain R3-KRG,2.07 log2 enrichment (interaction score)
